Source: PubChem BioAssay (EPA / NIEHS)
Where “and” joins values, the source holds several entries; their conditions need not be identical. Equal entries are not always repeated. Records with an inconclusive call do not appear. More than one record can exist for a structure, and the calls need not agree. Calls of active or inactive are those of the source. The calls were made as follows, unless noted: active = hit-call score of the fitted dose curve at least 0.9, where 1 is the maximum; inactive = score below 0.9.

Legend:
[1] = read-out: succinate dehydrogenase complex iron sulfur subunit B (SDHB), SDHB (gene 6390); assay: LTEA_HepaRG_SDHB: Life Technologies and Expression Analysis (LTEA) Assay for succinate dehydrogenase complex iron sulfur subunit B (SDHB) using HepaRG (AID 2283528); settings: mRNA level, 48 h; actives raise or lower the signal
In short: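 HepaRG cells (~100,000/well, plated 48 h) exposed in duplicate for 48 h in serum-free induction medium to 8-point half-log series from 100 uM in 0.5% DMSO; mRNA by qRT-PCR normalised to ACTB, GAPDH, POLR2A; bidirectional fit versus DMSO.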

[2] = read-out: Signal transducer and activator of transcription 3 (Homo sapiens) (UniProt P40763); assay: LTEA_HepaRG_STAT3: Life Technologies and Expression Analysis (LTEA) Assay for Signal transducer and activator of transcription (STAT3) using HepaRG (AID 2283529); settings: mRNA level, 48 h; actives raise or lower the signal
In short: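 Differentiated HepaRG cells, serum-free induction medium, dosed 48 h in duplicate, 8 half-log concentrations from 100 uM in 0.5% DMSO. STAT3 mRNA by qRT-PCR, normalised to ACTB, GAPDH, POLR2A; bidirectional fit versus DMSO.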

[3] = read-out: solute carrier (SLCO1B1), SLCO1B1 (gene 10599); assay: LTEA_HepaRG_SLCO1B1: Life Technologies and Expression Analysis (LTEA) Assay for solute carrier (SLCO1B1) using HepaRG (AID 2283530); settings: mRNA level, 48 h; actives raise or lower the signal
In short: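 Differentiated human HepaRG cells, plated 48 h, switched to serum-free induction medium and exposed in duplicate for 48 h to 8 half-log concentrations (top 100 uM) in 0.5% DMSO. SLCO1B1 mRNA by TaqMan qRT-PCR, normalized to ACTB/GAPDH/POLR2A.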

[4] = read-out: sulfotransferase 2A1 (SULT2A1), SULT2A1 (gene 6822); assay: LTEA_HepaRG_SULT2A1: Life Technologies and Expression Analysis (LTEA) Assay for sulfotransferase 2A1 (SULT2A1) using HepaRG (AID 2283531); settings: mRNA level, 48 h; actives raise or lower the signal
In short: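 Differentiated human HepaRG cells in serum-free induction medium were exposed for 48 h to eight half-log concentrations (top 100 uM, 0.5% DMSO). SULT2A1 mRNA was measured by qRT-PCR, normalized to ACTB, GAPDH and POLR2A, and fitted bidirectionally against DMSO.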

[5] = read-out: Transforming Growth Factor (TGFA), TGFA (gene 7039); assay: LTEA_HepaRG_TGFA: Life Technologies and Expression Analysis (LTEA) Assay for Transforming Growth Factor (TGFA) using HepaRG (AID 2283532); settings: mRNA level, 48 h; actives raise or lower the signal
In short: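 Differentiated HepaRG cells exposed 48 hours in serum-free induction medium, 0.5% DMSO vehicle, 8-point half-log series from 100 uM, in duplicate. TGFA mRNA by TaqMan qRT-PCR, normalised to ACTB, GAPDH, POLR2A; bidirectional fit versus DMSO.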

[6] = read-out: Transforming Growth Factor (TGFB1), TGFB1 (gene 7040); assay: LTEA_HepaRG_TGFB1: Life Technologies and Expression Analysis (LTEA) Assay for Transforming Growth Factor (TGFB1) Transporter using HepaRG (AID 2283533); settings: mRNA level, 48 h; actives raise or lower the signal
In short: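 Differentiated human HepaRG cells in serum-free induction medium were exposed in duplicate for 48 h to eight concentrations (top 100 uM, half-log steps, 0.5% DMSO). TGFB1 mRNA was quantified by qRT-PCR, normalized to ACTB, GAPDH, POLR2A, and fitted bidirectionally against DMSO.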

TIMP1, TIMP1 (gene 7076) = assay: LTEA_HepaRG_TIMP1: Life Technologies and Expression Analysis (LTEA) Assay for TIMP1 using HepaRG (AID 2283534); settings: mRNA level, 48 h; actives raise or lower the signal;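 also: TaqMan qRT-PCR signal normalized to ACTB GAPDH and POLR2A housekeeping genes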
In short: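 Differentiated human HepaRG cells in serum-free induction medium were exposed 48 h to chemicals (8 half-log concentrations, top 100 uM, 0.5% DMSO). TIMP1 mRNA was quantified by TaqMan qRT-PCR, normalized to ACTB/GAPDH/POLR2A; bidirectional fit versus DMSO.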

[7] = read-out: Thyroid Hormone Responsive (THRSP), THRSP (gene 7069); assay: LTEA_HepaRG_THRSP: Life Technologies and Expression Analysis (LTEA) Assay for Thyroid Hormone Responsive (THRSP) using HepaRG (AID 2283536); settings: mRNA level, 48 h; actives raise or lower the signal
In short: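 Differentiated HepaRG cells treated 48 h in serum-free induction medium with 8 half-log concentrations up to 100 uM (0.5% DMSO), duplicates. THRSP mRNA by TaqMan qRT-PCR normalised to ACTB, GAPDH, POLR2A; bidirectional fit versus DMSO.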

[8] = read-out: Cellular tumor antigen p53 (Homo sapiens) (UniProt P04637); assay: LTEA_HepaRG_TP53: Life Technologies and Expression Analysis (LTEA) Assay for Tumor Protein P53 (TP53) using HepaRG (AID 2283537); settings: mRNA level, 48 h; actives raise or lower the signal
In short: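 Differentiated HepaRG cells in serum-free induction medium exposed 48 h in duplicate to 8 half-log concentrations, top 100 uM, 0.5% DMSO. TP53 mRNA by TaqMan qRT-PCR (Fluidigm), normalized to ACTB, GAPDH, POLR2A; fitted bidirectionally versus DMSO.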

[9] = read-out: UDP glucuronosyltransferase (UGT1A1), UGT1A1 (gene 54658); assay: LTEA_HepaRG_UGT1A1: Life Technologies and Expression Analysis (LTEA) Assay for UDP glucuronosyltransferase (UGT1A1) using HepaRG (AID 2283538); settings: mRNA level, 48 h; actives raise or lower the signal
In short: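 Readout is UGT1A1 transcript level by qRT-PCR, normalized to three housekeeping genes, after 48 h chemical treatment of HepaRG cells. Concentrations ran from 100 uM down in half-log steps with 0.5% DMSO, and gain or loss relative to DMSO was fitted.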

[10] = read-out: UDP glucuronosyltransferase (UGT1A6), UGT1A6 (gene 54578); assay: LTEA_HepaRG_UGT1A6: Life Technologies and Expression Analysis (LTEA) Assay for UDP glucuronosyltransferase (UGT1A6) using HepaRG (AID 2283539); settings: mRNA level, 48 h; actives raise or lower the signal
In short: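 Human HepaRG cells were dosed for 48 h in serum-free induction medium with 0.5% DMSO vehicle, eight-point half-log series from 100 uM, in duplicate. UGT1A6 mRNA was measured by qRT-PCR, normalized to ACTB, GAPDH, POLR2A, and fitted bidirectionally against DMSO.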

[11] = read-out: X-box binding protein 1 (XBP1), XBP1 (gene 7494); assay: LTEA_HepaRG_XBP1: Life Technologies and Expression Analysis (LTEA) Assay for X-box binding protein 1 (XBP1) using HepaRG (AID 2283540); settings: mRNA level, 48 h; actives raise or lower the signal
In short: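 Differentiated human HepaRG cells in serum-free induction medium were exposed in duplicate for 48 h to eight half-log concentrations up to 100 uM in 0.5% DMSO. XBP1 mRNA was quantified by qRT-PCR, normalised to ACTB, GAPDH and POLR2A, with bidirectional fitting against DMSO.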

[12] = LTEA_HepaRG_LDH_cytotoxicity: Cytotoxicity Assessment in the Life Technologies and Expression Analysis (LTEA) Assay (AID 2283563; active = hit-call score of the fitted dose curve at least 0.9, where 1 is the maximum)
In short: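 Differentiated human HepaRG cells, plated 48 h beforehand, were switched to serum-free induction medium and exposed for 48 h to eight half-log concentrations (top 100 uM) in 0.5% DMSO. LDH was measured in spent medium; activity was fitted relative to DMSO vehicle.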

[13] = ATG_XTT_Cytotoxicity: Cytotoxicity Assessment in the Attagene TRANS-FACTORIAL HepG2 Assay (AID 2283584; active = hit-call score of the fitted dose curve at least 0.9, where 1 is the maximum)
In short: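 HepG2 human liver cells, transiently transfected with multiple GAL4-UAS reporter units, were dosed and read at 24 h by XTT as cell number. Loss of signal was fitted relative to DMSO negative control baseline.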

[14] = target: Cellular tumor antigen p53 (Homo sapiens) (UniProt P04637); assay: TOX21_p53_BLA_p2_ratio: Tox21 HCT-116 p53 Agonism Beta-lactamase Assay, Ratio, Phase 2 (AID 2283592; active = hit-call score of the fitted dose curve at least 0.9, where 1 is the maximum)
Cellular tumor antigen p53 (Homo sapiens), sequence (P04637 whole entry, looked up): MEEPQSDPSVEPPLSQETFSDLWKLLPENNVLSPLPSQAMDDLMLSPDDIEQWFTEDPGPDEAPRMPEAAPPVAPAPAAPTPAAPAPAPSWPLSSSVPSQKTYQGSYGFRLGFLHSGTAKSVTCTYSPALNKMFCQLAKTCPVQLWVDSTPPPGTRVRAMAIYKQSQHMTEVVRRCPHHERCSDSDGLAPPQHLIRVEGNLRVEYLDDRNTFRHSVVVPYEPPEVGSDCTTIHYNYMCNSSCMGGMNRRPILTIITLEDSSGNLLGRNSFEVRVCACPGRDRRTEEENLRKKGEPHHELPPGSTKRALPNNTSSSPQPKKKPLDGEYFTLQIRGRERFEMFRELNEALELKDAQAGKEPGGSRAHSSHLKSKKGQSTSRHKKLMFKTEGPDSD
In short: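 HCT116 cells carrying a p53-responsive beta-lactamase reporter were plated, incubated 5 h at 37C, then dosed with compounds in DMSO (217-fold dilution) for 16 h. CCF4-AM substrate was added for 2 h at room temperature; the 460/530 nm emission ratio gave gain-of-signal activity relative to DMSO.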

[15] = target: Cellular tumor antigen p53 (Homo sapiens) (UniProt P04637); assay: TOX21_p53_BLA_p3_ratio: Tox21 HCT-116 p53 Agonism Beta-lactamase Assay, Ratio, Phase 3 (AID 2283596; active = hit-call score of the fitted dose curve at least 0.9, where 1 is the maximum)
In short: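 HCT116 p53-bla cells (4000/well) given compound in DMSO (217-fold dilution) after 5 h, incubated 16 h at 37C. CCF4-AM substrate 2 h at room temperature; 460/530 nm emission ratio, gain fitted against DMSO.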

[16] = read-out: Tumor necrosis factor receptor 1 (TNFRSF1A), TNFRSF1A (gene 7132); assay: LTEA_HepaRG_TNFRSF1A: Life Technologies and Expression Analysis (LTEA) Assay for Tumor necrosis factor receptor 1 (TNFRSF1A) using HepaRG (AID 2283535); settings: mRNA level, 48 h; actives raise or lower the signal
In short: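 Differentiated human HepaRG cells were exposed in duplicate for 48 h in serum-free induction medium to eight concentrations (top 100 uM, half-log steps, 0.5% DMSO). TNFRSF1A mRNA was quantified by qRT-PCR, normalized to ACTB, GAPDH and POLR2A, then fitted bidirectionally against DMSO.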

[17] = TOX21_p53_BLA_p2_viability: Viability Assessment in the Tox21 HCT-116 p53 Agonism Beta-lactamase Assay, Phase 2 (AID 2283591; active = hit-call score of the fitted dose curve at least 0.9, where 1 is the maximum;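 also: compound exposure lasted 16 h at 37 °C; actives lower the ATP signal meaning cytotoxicity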)
In short: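 HCT116 p53-bla cells, 4000/well, dosed after 5 h plating (217-fold dilution of DMSO stocks) and incubated 16 h at 37C. Viability taken as cellular ATP by CellTiter-Glo luminescence after 30 min RT; signal loss marks cytotoxicity.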

[18] = TOX21_p53_BLA_p3_viability: Viability Assessment in the Tox21 HCT-116 p53 Agonism Beta-lactamase Assay, Phase 3 (AID 2283593; active = hit-call score of the fitted dose curve at least 0.9, where 1 is the maximum;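 also: cells exposed to compound for 16 h before reading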)
In short: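 HCT116 cells, 4000/well, dosed 5 h after plating by pin transfer (217-fold dilution from DMSO stock) and incubated 16 h at 37C, 5% CO2. Viability read as ATP luminescence with CellTiter-Glo after 30 min at room temperature.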

[19] = TOX21_p53_BLA_p4_viability: Viability Assessment in the Tox21 HCT-116 p53 Agonism Beta-lactamase Assay, Phase 4 (AID 2283597; active = hit-call score of the fitted dose curve at least 0.9, where 1 is the maximum;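 also: hits lower the luminescence signal meaning cytotoxicity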)
In short: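 HCT116 p53-bla cells (4000/well) rested 5 h at 37C, then received compounds in DMSO (217-fold dilution) for 16 h at 37C, 5% CO2. CellTiter-Glo was added after the CCF4-AM read, and luminescence was read after 30 min at room temperature.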

Measured: AC50

Signal transducer and activator of transcription 3 (Homo sapiens), sequence (P40763 whole entry, looked up): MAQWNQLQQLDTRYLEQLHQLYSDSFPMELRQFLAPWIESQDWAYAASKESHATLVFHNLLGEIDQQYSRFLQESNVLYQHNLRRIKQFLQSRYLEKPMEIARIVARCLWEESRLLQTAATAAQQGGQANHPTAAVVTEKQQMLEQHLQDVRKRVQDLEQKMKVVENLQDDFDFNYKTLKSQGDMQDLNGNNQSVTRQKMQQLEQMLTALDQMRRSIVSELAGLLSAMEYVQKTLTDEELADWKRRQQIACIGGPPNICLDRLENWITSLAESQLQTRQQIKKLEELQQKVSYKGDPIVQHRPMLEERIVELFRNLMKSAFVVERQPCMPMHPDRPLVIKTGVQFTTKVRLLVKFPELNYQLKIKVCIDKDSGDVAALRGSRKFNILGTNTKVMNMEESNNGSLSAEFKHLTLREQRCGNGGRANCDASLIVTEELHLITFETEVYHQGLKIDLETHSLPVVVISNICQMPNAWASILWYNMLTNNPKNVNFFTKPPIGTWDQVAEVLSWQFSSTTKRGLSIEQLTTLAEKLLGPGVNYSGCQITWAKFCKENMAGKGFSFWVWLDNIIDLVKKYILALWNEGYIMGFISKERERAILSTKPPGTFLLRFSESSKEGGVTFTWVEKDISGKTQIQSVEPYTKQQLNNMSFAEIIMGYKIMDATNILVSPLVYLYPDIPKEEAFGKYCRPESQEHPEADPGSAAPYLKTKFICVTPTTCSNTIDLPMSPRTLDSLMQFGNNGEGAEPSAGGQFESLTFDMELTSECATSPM

CN(C)CCCN(C)CCCN(C)C
not listed: [16] | [17] | [18] | [19]
inactive: all other assays above

O=Cc1ccccc1C=O
not listed: [8] | [11] | [14] | [15] | [17] | [18] | [19]
inactive: all other assays above

O=C1CCCCC1
active: [16] 0.0538 µM
not listed: [8] | [14] | [15] | [17] | [18] | [19]
inactive: all other assays above

O=C(NS(=O)(=O)/C=C/c1cccs1)c1ccc(F)cc1Br
active: [9] 14 µM
not listed: [8] | [11] | [13] | [14] | [15] | [17] | [18] | [19]
inactive: all other assays above

Oc1ccc(O)cc1
active: [17] 72.8 µM and 70 µM | [14] 20.2 µM | [18] 42.5 µM and 61.1 µM and 38.2 µM | [15] 21.4 µM | [19] 47.1 µM and 70.6 µM and 36.2 µM
inactive: [1] | [2] | [3] | [4] | [5] | [6] | TIMP1, TIMP1 (gene 7076) | [7] | [8] | [9] | [10] | [11] | [12] | [13] | [17] | [14] | [15]

CCCCCCC(C=O)=Cc1ccccc1
not listed: [8] | [14] | [15] | [17] | [18] | [19]
inactive: all other assays above

CC(=O)CC(c1ccccc1)c1c(O)c2ccccc2oc1=O (configuration not stated)
active: [7] 34.5 µM
not listed: [8] | [14] | [15] | [17] | [18] | [19]
inactive: all other assays above

CS(=O)(=O)c1ccc([C@@H](C[C@H]2CCC(=O)C2)C(=O)Nc2cnccn2)cc1Cl
active: [2] 50 µM | [3] 1.01 µM | [5] 0.938 µM | [6] 1.22 µM | [7] 27.2 µM | [8] 1.09 µM | [11] 1.33 µM
not listed: [14] | [16] | [19]
inactive: all other assays above
